Source: PubChem BioAssay AID1159580 (chemical genetic matrix, 2015)
The whole screen tested about 5,500 compounds, of which about 2,000 (36%) were called active. Not shown: some 18% with an inconclusive outcome. Cut-off read from the data, not from the text of the source: active = normalized growth mostly below about 0.91 (no sharp cut-off); inconclusive = no clear call, values can overlap the other calls; inactive = mostly above about 0.92. Some of the results follow.

Test: chemical genetic growth profiling, strain panel (AID 1159580);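 note: tested at 20 µM; growth read once vehicle control cultures reached saturation at 30 °C; 1 = growth at the plate median or of vehicle wells; lower values mean less growth of the strain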
Settings: growth OD
[1] = S. cerevisiae deletion strains, locus YCL061C, strain MRC1, hits give low values
[2] = S. cerevisiae deletion strains, locus YHR030C, strain SLT2, hits give low values

Measured: normalized growth

COc1ccccc1Oc1ccc(C(F)(F)F)cc1NC(=O)NC(=O)c1ccccc1F
inactive: S. cerevisiae deletion strains, locus YAL013W, strain DEP1, hits give low values 0.997 | S. cerevisiae deletion strains, locus YBR229C, strain ROT2, hits give low values 1 | [1] 0.972 | S. cerevisiae deletion strains, locus YDL101C, strain DUN1, hits give low values 0.968 | S. cerevisiae deletion strains, locus YDL134C, strain PPH21, hits give low values 0.984 | S. cerevisiae deletion strains, locus YDR150W, strain NUM1, hits give low values 1.02 | S. cerevisiae deletion strains, locus YEL061C, strain CIN8, hits give low values 0.979 | S. cerevisiae deletion strains, locus YGR078C, strain PAC10, hits give low values 0.979 | [2] 1 | S. cerevisiae deletion strains, locus YHR087W, strain rtc3, hits give low values 1.06 | S. cerevisiae deletion strains, locus YJR043C, strain POL32, hits give low values 0.984 | S. cerevisiae deletion strains, locus YJR075W, strain HOC1, hits give low values 1.02 | S. cerevisiae deletion strains, locus YLR039C, strain RIC1, hits give low values 0.964 | S. cerevisiae deletion strains, locus YLR058C, strain SHM2 (second series), hits give low values 1 | S. cerevisiae deletion strains, locus YLR085C, strain ARP6, hits give low values 1.02 | S. cerevisiae deletion strains, locus YLR262C, strain YPT6, hits give low values 1.02 | S. cerevisiae deletion strains, locus YML094W, strain GIM5, hits give low values 1.02 | S. cerevisiae deletion strains, locus YMR219W, strain ESC1, hits give low values 0.994 | S. cerevisiae deletion strains, locus YMR263W, strain SAP30, hits give low values 1.01 | S. cerevisiae deletion strains, locus YNL153C, strain GIM3, hits give low values 1 | S. cerevisiae deletion strains, locus YNL298W, strain CLA4 (second series), hits give low values 0.958 | S. cerevisiae deletion strains, locus YNL322C, strain KRE1, hits give low values 0.995 | S. cerevisiae deletion strains, locus YNR030W, strain Alg12, hits give low values 1.03 | S. cerevisiae deletion strains, locus YOL006C, strain TOP1, hits give low values 0.966 | S. cerevisiae deletion strains, locus YPL055C, strain LGE1, hits give low values 1.04 | S. cerevisiae deletion strains, locus YPL241C, strain CIN2, hits give low values 0.992 | S. cerevisiae deletion strains, locus YPR135W, strain CTF4, hits give low values 0.957 | S. cerevisiae strains, strain wild type, hits give low values 0.974

O=C1[O][Bi][O]c2ccccc21
inactive: S. cerevisiae deletion strains, locus YAL021C, strain ccr4, hits give low values 1.06 | S. cerevisiae deletion strains, locus YAL026C, strain drs2, hits give low values 1.05 | S. cerevisiae deletion strains, locus YAL030W, strain snc1, hits give low values 0.972 | S. cerevisiae deletion strains, locus YBL061C, strain skt5, hits give low values 1.04 | S. cerevisiae deletion strains, locus YBR009C, strain hhf1, hits give low values 0.981 | S. cerevisiae deletion strains, locus YBR023C, strain chs3, hits give low values 1.05 | S. cerevisiae deletion strains, locus YBR171W, strain sec66, hits give low values 1.07 | S. cerevisiae deletion strains, locus YBR231C, strain swc5, hits give low values 1.02 | S. cerevisiae deletion strains, locus YBR279W, strain paf1, hits give low values 0.932 | S. cerevisiae deletion strains, locus YCL011C, strain gbp2, hits give low values 0.966 | S. cerevisiae deletion strains, locus YCL016C, strain dcc1, hits give low values 1.04 | [1] 1.05 | S. cerevisiae deletion strains, locus YCL069W, strain vba3, hits give low values 1.06 | S. cerevisiae deletion strains, locus YCR088W, strain abp1, hits give low values 1.07 | S. cerevisiae deletion strains, locus YDL005C, strain med2, hits give low values 1.05 | S. cerevisiae deletion strains, locus YDL040C, strain nat1, hits give low values 1.03 | S. cerevisiae deletion strains, locus YDR001C, strain nth1, hits give low values 1.03 | S. cerevisiae deletion strains, locus YDR069C, strain doa4, hits give low values 0.944 | S. cerevisiae deletion strains, locus YDR137W, strain rgp1, hits give low values 1 | S. cerevisiae deletion strains, locus YDR159W, strain sac3, hits give low values 0.954 | S. cerevisiae deletion strains, locus YDR297W, strain sur2, hits give low values 0.94 | S. cerevisiae deletion strains, locus YDR334W, strain swr1, hits give low values 1.05 | S. cerevisiae deletion strains, locus YDR335W, strain msn5, hits give low values 1.04 | S. cerevisiae deletion strains, locus YDR392W, strain spt3, hits give low values 1.03 | S. cerevisiae deletion strains, locus YEL003W, strain gim4, hits give low values 1.03 | S. cerevisiae deletion strains, locus YEL037C, strain rad23, hits give low values 1.03 | S. cerevisiae deletion strains, locus YEL061C, strain CIN8 (second series), hits give low values 1.02 | S. cerevisiae deletion strains, locus YER015W, strain faa2, hits give low values 0.951 | S. cerevisiae deletion strains, locus YER016W, strain bim1, hits give low values 1.05 | S. cerevisiae deletion strains, locus YER111C, strain swi4, hits give low values 1.02 | S. cerevisiae deletion strains, locus YER155C, strain BEM2 (second series), hits give low values 0.997 | S. cerevisiae deletion strains, locus YGL167C, strain pmr1, hits give low values 1.03 | S. cerevisiae deletion strains, locus YGL227W, strain vid30, hits give low values 1.05 | S. cerevisiae deletion strains, locus YGL253W, strain hxk2, hits give low values 1.05 | S. cerevisiae deletion strains, locus YHR013C, strain ard1, hits give low values 1.02 | [2] 0.996 | S. cerevisiae deletion strains, locus YHR079C, strain IRE1, hits give low values 0.985 | S. cerevisiae deletion strains, locus YHR142W, strain chs7, hits give low values 1.08 | S. cerevisiae deletion strains, locus YJL092W, strain hpr5, hits give low values 1.06 | S. cerevisiae deletion strains, locus YJL095W, strain BCK1, hits give low values 1.02 | S. cerevisiae deletion strains, locus YJL115W, strain asf1, hits give low values 1.03 | S. cerevisiae deletion strains, locus YJL129C, strain trk1, hits give low values 1.05 | S. cerevisiae deletion strains, locus YJL154C, strain vps35, hits give low values 1.04 | S. cerevisiae deletion strains, locus YJL166W, strain qcr8, hits give low values 0.937 | S. cerevisiae deletion strains, locus YJR066W, strain TOR1, hits give low values 0.925 | S. cerevisiae deletion strains, locus YKL160W, strain elf1, hits give low values 0.996 | S. cerevisiae deletion strains, locus YKR026C, strain gcn3, hits give low values 1.05 | S. cerevisiae deletion strains, locus YKR091W, strain srl3, hits give low values 1.04 | S. cerevisiae deletion strains, locus YLL001W, strain dnm1, hits give low values 1.04 | S. cerevisiae deletion strains, locus YLL026W, hits give low values 1.01 | S. cerevisiae deletion strains, locus YLL041C, strain sdh2, hits give low values 1.04 | S. cerevisiae deletion strains, locus YLR027C, strain aat2, hits give low values 1.04 | S. cerevisiae deletion strains, locus YLR113W, strain HOG1, hits give low values 1.06 | S. cerevisiae deletion strains, locus YLR221C, strain rsa3, hits give low values 1.02 | S. cerevisiae deletion strains, locus YLR258W, strain gsy2, hits give low values 1.02 | S. cerevisiae deletion strains, locus YLR262C, strain YPT6 (second series), hits give low values 1.06 | S. cerevisiae deletion strains, locus YLR320W, strain mms22, hits give low values 1.03 | S. cerevisiae deletion strains, locus YLR342W, strain FKS1, hits give low values 1.01 | S. cerevisiae deletion strains, locus YLR357W, strain rsc2, hits give low values 1 | S. cerevisiae deletion strains, locus YLR370C, strain arc18, hits give low values 1.06 | S. cerevisiae deletion strains, locus YLR384C, strain iki3, hits give low values 1.01 | S. cerevisiae deletion strains, locus YML120C, strain ndi1, hits give low values 1.03 | S. cerevisiae deletion strains, locus YMR125W, strain sto1, hits give low values 1.04 | S. cerevisiae deletion strains, locus YMR129W, hits give low values 0.96 | S. cerevisiae deletion strains, locus YMR205C, strain PFK2, hits give low values 0.985 | S. cerevisiae deletion strains, locus YMR231W, strain pep5, hits give low values 1.02 | S. cerevisiae deletion strains, locus YNL071W, strain lat1, hits give low values 1.03 | S. cerevisiae deletion strains, locus YNL183C, strain NPR1, hits give low values 0.936 | S. cerevisiae deletion strains, locus YNL248C, strain rpa49, hits give low values 1.07 | S. cerevisiae deletion strains, locus YNL322C, strain KRE1 (second series), hits give low values 1.05 | S. cerevisiae deletion strains, locus YNR049C, strain mso1, hits give low values 1.05 | S. cerevisiae deletion strains, locus YOR001W, strain rrp6, hits give low values 1.06 | S. cerevisiae deletion strains, locus YOR070C, strain gyp1, hits give low values 1.03 | S. cerevisiae deletion strains, locus YOR080W, strain dia2, hits give low values 1.05 | S. cerevisiae deletion strains, locus YOR083W, strain WHI5, hits give low values 1.03 | S. cerevisiae deletion strains, locus YOR231W, strain MKK1, hits give low values 1.02 | S. cerevisiae deletion strains, locus YOR265W, strain rbl2, hits give low values 1.04 | S. cerevisiae deletion strains, locus YOR290C, strain snf2, hits give low values 1.01 | S. cerevisiae deletion strains, locus YPL051W, strain arl3, hits give low values 0.945 | S. cerevisiae deletion strains, locus YPL078C, strain atp4, hits give low values 1.04 | S. cerevisiae deletion strains, locus YPL106C, strain sse1, hits give low values 1 | S. cerevisiae deletion strains, locus YPL240C, strain hsp82, hits give low values 1.02 | S. cerevisiae deletion strains, locus YPL256C, strain CLN2, hits give low values 1
active: S. cerevisiae deletion strains, locus YDR195W, strain ref2 1.3 [resistant] | S. cerevisiae deletion strains, locus YFR010W, strain ubp6, hits give low values 1.11 [resistant] | S. cerevisiae deletion strains, locus YGL173C, strain kem1, hits give low values 0.416 | S. cerevisiae deletion strains, locus YGL240W, strain doc1, hits give low values 1.13 [resistant] | S. cerevisiae deletion strains, locus YHR027C, strain rpn1, hits give low values 0.904 | S. cerevisiae deletion strains, locus YJL095W, strain BCK1 (second series), hits give low values 0.914 | S. cerevisiae deletion strains, locus YJL164C, strain tpk1, hits give low values 0.732 | S. cerevisiae deletion strains, locus YMR058W, strain fet3, hits give low values 0.851 | S. cerevisiae deletion strains, locus YNL209W, strain ssb2, hits give low values 0.923 | S. cerevisiae deletion strains, locus YOR106W, strain vam3, hits give low values 0.861 | S. cerevisiae deletion strains, locus YOR270C, strain vph1, hits give low values 1.35 [resistant]
